# Screens as filed in PubChem.
# hgDAF12 agonist: agonists of H. glycines DAF-12 nuclear receptor; AID 687014; HEK293 GAL4-hgDAF12 UAS-luciferase reporter, agonist luminescence; normalized to butyrate control; 370,000 tested, 1.8% active; activation, % at 6.8 µM;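 active = activation above a cutoff set at the mean of all screened compounds plus 3 SD, cut at about 10% in these data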
# DAX1 inh-1: inhibits human nuclear receptor DAX1; HEK293 Gal4-DAX1 luciferase reporter, luminescence; P51843; inhibition, % at 6.75 µM; 340,000 tested, 0.99% active;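 active = inhibition above the mean over all tested compounds plus 3 SD, cut at about 4.2% in these data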;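 also: inhibition shows as a rise in luminescence from relieved DAX1 repression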
# Target sequence (P51843 207-470 limits assumed): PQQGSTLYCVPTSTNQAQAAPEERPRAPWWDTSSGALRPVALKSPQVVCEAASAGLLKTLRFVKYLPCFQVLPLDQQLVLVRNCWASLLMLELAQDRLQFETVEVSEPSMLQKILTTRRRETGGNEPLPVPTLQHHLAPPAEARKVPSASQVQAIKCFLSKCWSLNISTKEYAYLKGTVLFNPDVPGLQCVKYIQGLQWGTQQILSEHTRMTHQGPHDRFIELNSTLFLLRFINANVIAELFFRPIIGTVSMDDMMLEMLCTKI
# DAX1 inh-2: DAX1 (NR0B1) inhibition, primary screen; HEK293T StAR-luciferase reporter, SF-1/DAX-1 repression relief; inhibition, % at 6.8 µM; 370,000 tested, 1.1% active; AID 652010;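 active = inhibition above the mean over all tested compounds plus 3 SD, cut at about 3.6% in these data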;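 also: higher inhibition means more luminescence from relief of DAX-1 repression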
# hcDAF-12 act: activates DAF-12 receptor from parasite H. contortus | 370,000 tested, 1.4% active | activation, % at 6.8 µM | HEK293 hcDAF-12 lit1-tk-luc reporter, luminescence; 0% DMSO, 100% Δ7-dafachronic acid | AID 652067;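 active = activation above the mean of all tested compounds plus 3 SD, cut at about 5.5% in these data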
# ssDAF-12 act: S. stercoralis DAF-12 activation, primary screen; HEK293 ssDAF-12/GRIP1 lit1-tk-luc reporter, luminescence; % of 3 µM dafachronic acid response; activation, % at 6.8 µM; 370,000 tested, 1% active;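 active = activation above the mean over all tested compounds plus 3 SD, cut at about 0.9% in these data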
# LXR ag: LXR-beta agonism as hcDAF-12 counter-screen. 3,400 tested, under 10 active. AID 743027. shares compounds with hcDAF-12 act. HEK293 Gal4-LXR tk-luc reporter, luminescence, 24 h; normalized: DMSO 0%, positive control 100%. activation, % at 6.8 µM;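 active = mean percent activation of the reporter above a cutoff set as the average over tested compounds plus their standard deviation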
# hcDAF12 ag: confirmation of H. contortus DAF-12 agonists. shares compounds with hcDAF-12 act. 3,400 tested, 61% active. AID 743032. activation, % at 6.8 µM. HEK293 hcDAF-12 lit1-tk-luc reporter, luminescence; % of Δ7-dafachronic acid response;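 active = mean activation across triplicate tests above the threshold derived from the earlier primary screen, cut at about 5.5% in these data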
# Numbers stand for hits; n = inactive; x = not tested or not shown. Hits are enriched below; roughly 4.1% of the tested compounds scored in any of these assays.
SMILES,hgDAF12 agonist,DAX1 inh-1,DAX1 inh-2,hcDAF-12 act,ssDAF-12 act,LXR ag,hcDAF12 ag
COC(=O)C1=C(C)N(Cc2ccc(C(F)(F)F)cc2)C(=NCc2cccc(C(F)(F)F)c2)NC1c1ccccc1C(F)(F)F (stereo unspecified),n,x,n,n,n,x,x
Cc1cc(C)c2oc(-c3ccc(C)c(NC(=S)NC(=O)c4cccs4)c3)nc2c1,n,n,n,7.7,n,n,n
Cc1ccc2[nH]c(=O)c(C(c3nnnn3C3CCCC3)N3CCCc4ccccc43)cc2c1 (stereo unspecified),n,n,n,6.7,n,n,n
CCOC(=O)c1cn2nc(Oc3ccc(C(=O)OC)cc3)ccc2n1,n,n,n,n,n,x,x
COc1cc(C=NNc2ccccc2)ccc1OC(=O)c1ccccc1,n,n,n,n,n,x,x
CC(=O)C1CCCN(C(=O)c2ccc3oc(CCc4ccccc4)nc3c2)C1 (stereo unspecified),n,n,3.9,7.0,n,n,n
CC1CCN(C(=O)CSc2nnc(-c3ccco3)o2)CC1,n,n,n,n,n,x,x
Cc1cc2nn(-c3ccc(Cl)cc3)nc2cc1N,n,n,n,9.7,1.0,n,13.1
CCCCCCCCNS(=O)(=O)/C=C/c1ccc(OC)cc1CNC(=O)OC(C)(C)C,n,x,n,n,n,x,x
Oc1c(C=Nc2ccccc2Cl)[nH]c2ccccc12,13.6,n,n,14.8,1.1,n,8.9
COc1ccccc1C(=O)CC(=O)c1ccccc1,10.9,n,n,6.7,1.5,n,10.9
COc1ccc(C(=O)N(C)[C@H]2C[C@H]3c4[nH]c5cccc(-c6ccccc6)c5c4CCN3C[C@H]2[C@H](C)O)cc1,n,x,n,n,n,x,x
COc1ccc(NC(=S)N2CCN(c3ccccc3)CC2)c(OC)c1,n,n,n,n,n,x,x
COc1ccc(C(C)(C)C)cc1NC(=O)CNc1cccc2ccccc12,n,n,n,7.6,n,n,n
O=C(Nc1nc2c(F)cc(F)cc2s1)c1ccccn1,12.6,n,n,7.0,n,n,n
Cc1ccc(C)c(-c2nc3cc(N)ccc3o2)c1,n,n,n,n,n,x,x
Fc1ccc2cc(C3=CCCCC3)ncc2c1,n,x,n,n,n,x,x
CCn1c(=O)c(C(=O)CN2CCOCC2)c(N)n(Cc2ccccc2)c1=O,n,n,n,n,n,x,x
C/C(=N\Nc1nc(C(C)(C)C)cs1)c1ccccc1,13,6.6,n,7.0,2.2,n,8.6
COc1cccc(C(=O)N2CCN(Cc3ccccc3Br)CC2)c1,n,n,n,n,n,x,x
CC(C)(C)NC(=O)C(c1ccc(O)cc1)N(Cc1ccco1)C(=O)Cn1nnc(-c2cccs2)n1 (stereo unspecified),n,n,n,8.2,n,n,n
CCCC(=O)Nc1ccc2oc(-c3ccncc3)nc2c1,n,n,n,n,n,x,x
CCOC(=O)CNC(=O)CSc1nnc(NC(=O)c2ccc3c(c2)OCO3)s1,n,n,n,n,n,x,x
Cc1nnc(N2C(=O)C(O)=C(C(=O)c3ccco3)C2c2ccc(F)cc2)s1 (stereo unspecified),n,n,n,n,n,x,x
CN(C)S(=O)(=O)c1ccc(C(=O)NCC(=O)Nc2ccc(F)c(F)c2)cc1,n,n,n,6.8,n,n,n
SMILES,hgDAF12 agonist,DAX1 inh-1,DAX1 inh-2,hcDAF-12 act,ssDAF-12 act,LXR ag,hcDAF12 ag
Cc1ccc(N/N=C/c2ccc3c(c2)OCCO3)cc1Cl,n,n,n,7.8,n,n,8.3
O=C(CCCCl)Oc1ccc2cc(-c3ccc4ccccc4n3)c(=O)oc2c1,n,n,n,8.4,n,n,n
O=C(CCc1nnc(CCCc2ccccc2)o1)NCCN1CCOC1=O,n,n,n,n,n,x,x
CCOC(=O)CCc1c(C)nc(SCC(=O)O)c(C#N)c1C,n,n,n,n,n,x,x
CNc1nc(-c2ccccc2)[n+](-c2ccc(C)cc2)s1,n,n,n,11,1.1,n,n
COc1ccc(-c2coc3c(C(=O)NCc4ccc(C(F)(F)F)cc4)cccc23)c(C)c1,n,x,n,n,n,x,x
Cc1ccc(S(=O)(=O)N2CCOCC2)cc1C(=O)Nc1nc2ccccc2[nH]1,n,n,n,7.9,n,n,n
O=C(NCCc1ccc(Cl)cc1)c1n[nH]c2ccccc12,n,n,n,n,n,x,x
Cc1cccc(C(=O)CC(=O)c2cc(Cl)ccc2O)c1,x,n,x,x,x,x,x
O=C(NC(=S)NC1CCCCCCCCCCC1)c1cccnc1,n,n,n,n,n,x,x
COc1ccc2c(c1OC)C(=O)N1c3ccccc3SC21 (stereo unspecified),11.7,n,n,8.8,n,n,7.5
Cc1cc(S(=O)(=O)Nc2ccc(C(=O)NCCN3CCOCC3)cc2)ccc1F,n,n,n,n,n,x,x
O=C(Nc1ccc2nccnc2c1)c1cnccn1,n,n,n,6.7,n,n,n
CCOCc1nnc(NC(=O)c2cccc(OC)c2)s1,n,n,n,n,n,x,x
COc1ccc(O)c(-c2cc(-c3ccccc3Cl)[nH]n2)c1,n,n,n,7.5,n,n,n
Cc1cccc2sc(NNC(=O)c3ccc4c(c3)OCCO4)nc12,n,n,n,9.4,n,n,n
C=CCN1[C@@H](Cc2ccccc2)COc2cccc(F)c2S1(=O)=O,n,x,n,n,n,x,x
COc1ccc(/C=N/Nc2cc(C)nc3c(C)cccc23)cc1,n,n,n,n,n,x,x
O=C(Nc1cccc([N+](=O)[O-])c1)c1ccc2c(c1)OCCO2,n,n,n,n,n,x,x
CCOC(=O)c1cccc(-c2cc(C(C)=O)c3n(c2=O)CCC3)c1,n,x,n,n,n,x,x
COC(=O)[C@]12C[C@H](CC(=O)N3CCCCC3)C(=O)N(Cc3ccccc3)C1=C[C@H](C(C)C)O[C@@H]2C1CC1,n,x,n,n,n,x,x
CSc1ccc(C2NN=C(c3ccccc3)S2)cc1 (stereo unspecified),15,x,n,12,2.3,n,14
Cc1ccccc1N1CCN(S(=O)(=O)c2ccc3c(c2)oc(=O)n3C)CC1,n,x,n,n,n,x,x
Cc1ccc(C2c3[nH]c4ccccc4c3C[C@H]3C(=O)N(c4ccccc4C(=O)N4CCC[C@H]4C(=O)O)C(=O)N23)cc1 (stereo partly specified),n,n,n,7.6,n,n,n
COC(=O)CCC[C@H](C)[C@@H](NS(=O)(=O)c1ccc(C)cc1)C(C)(C)C,n,x,n,n,n,x,x
COc1ccc(N=Cc2c[nH][nH]c2=O)cc1,n,n,n,n,n,x,x
O=C(Cc1ccccc1[N+](=O)[O-])NCc1ccc2c(c1)OCO2,12.0,n,n,8.8,2.2,n,8.6
